Compounds without any hit were thinned out: in the full panel of roughly 79,000, 15% have a hit. Calls of active or inactive are those of the source. Cut-off read from the data, not from the text of the source: active = growth inhibition above about 70%; inactive = the rest.
Experiment: NCI Yeast Anticancer Drug Screen. Data for the mlh1 rad18 strain (AID 175)
Conditions: S. cerevisiae mlh1 rad18 strain growth inhibition, stronger effect = higher value
Protocol: Growth inhibition of yeast strains with defined genetic alterations is measured as a screen for potential anti-cancer activity. Selected strains with alterations in DNA damage repair or cell cycle control were exposed to compounds and growth inhibition was measured relative to vehicle treated controls. The strain used in this assay is mlh1 rad18

[1] = at 5.0 µM (retest, dose inferred, filed as 0.5)
[2] = at 50.0 µM (retest, dose inferred, filed as 5.0)

SMILES | growth inhibition [1] | growth inhibition [2] | growth inhibition (at 50.0 µM)
CC1CCCN(CC(O)CN2CCCc3ccccc32)C1 (configuration not stated) | 6% (inactive) | 40% (inactive) | 97.5% (active)
CCCCNC(=O)OCCN=C1c2ccccc2C(Br)C(Br)c2ccccc21 (configuration not stated) | 13% (inactive) | 74% (active) | 98.5% (active)
CCn1c2ccccc2n2c(=O)cc(-c3ccccc3)c(C#N)c12 | -2% (inactive) | -4% (inactive) | 24.4% (inactive)
c1ccc(Nc2cccc3ccccc23)cc1 | -1% (inactive) | 88% (active) | 95.5% (active)
COc1ccc2nc3cc(Cl)ccc3c(Nc3nccs3)c2c1 | 6% (inactive) | 94% (active) | 88.2% (active)
CC(/C=C/c1ccc(Cl)c(Cl)c1)=N\NC(N)=S | 61% (inactive) | 81% (active) | 80% (active)
S=C(C#Cc1ccccc1)Nc1ccccc1 | -93% (inactive) | 94% (active) | 99% (active)
C#CC(CC(C)C)(CC(C)C)OC(=O)Nc1ccccc1 | -6% (inactive) | 95% (active) | 97.3% (active)
CCCC(=O)Oc1ccc(-c2ccccc2)cc1Br | -1% (inactive) | 73% (active) | 95.9% (active)
c1ccc2c(c1)nc1cc(NC3CCCCC3)c(=NC3CCCCC3)cc-1n2C1CCCCC1 | 0% (inactive) | -49% (inactive) | 16.6% (inactive)
O=C(CBr)C1(Br)CCN(Cc2ccccc2)CC1 | 30% (inactive) | 99% (active) | 99.6% (active)
S=C(NCc1ccccc1)N/N=C/c1ccccn1 | 0% (inactive) | 51% (inactive) | 42.7% (inactive)
Cc1nn(C(=O)c2ccccc2O)c2c1C(c1ccco1)SC(N)=N2 (configuration not stated) | 11% (inactive) | 86% (active) | 59.3% (inactive)
[N-]=[N+]=NCC(O)c1ccc2c(c1)[nH]c1ccccc12 (configuration not stated) | 24% (inactive) | 68% (inactive) | 75.4% (active)

— PubChem BioAssay (NCI)
